AID inh: Primary qHTS assay for inhibitors of Activation Induced Cytidine Deaminase (AID): AID signal; Single-stranded DNA cytosine deaminase (Homo sapiens), Q9GZX7; Potency, µM (titrated, usually from 115 µM), hits mostly inhibitors; hit rate 0.32% among 91,000; AID deamination FRET fluorescence, UDG-coupled, 4 h; also: nearly all actives have a fitted effect of over 25% in size
Target sequence (Q9GZX7 whole entry, looked up): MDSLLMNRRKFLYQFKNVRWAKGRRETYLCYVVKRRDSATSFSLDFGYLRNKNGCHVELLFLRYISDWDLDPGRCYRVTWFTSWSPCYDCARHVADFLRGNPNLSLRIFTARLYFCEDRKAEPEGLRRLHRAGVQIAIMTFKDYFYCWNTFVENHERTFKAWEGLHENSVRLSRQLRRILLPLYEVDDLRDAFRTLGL
UDG counter: Primary qHTS assay for inhibitors of Activation Induced Cytidine Deaminase (AID): UDG Counterscreen signal; hit rate 0.14% among 91,000; FRET deamination/UDG coupled assay, UDG read, 4 h; Uracil-DNA glycosylase; Potency, µM (series often up to 115 µM), inactives show top-dose activity change, negative = inhibition, actives largely listed as inhibitors; also: nearly all actives have a fitted effect of over 65% in size
* hit, by the source's call; i = inactive; ? = inconclusive. This is a sample that favours compounds with a hit; in the whole collection about 0.47% have one here. Calls follow the shape of the dose curve; as a rule, active = well fitted curve in the direction sought with a large enough effect; inconclusive = small, poorly fitted or top-dose-only effect, or another doubt; inactive = no such curve, though single readings can be large; an effect the other way counts as inactive or inconclusive. % is scaled to controls: 0 for no effect and ±100 for the full control effect; potency is read from the fitted curve at half-maximal effect.

SMILES	AID inh	UDG counter
COc1ccc(CN2CCN(C(=O)COc3ccc4ccccc4c3)CC2)cc1	i	0%
C[C@@H]1[C@@H]2Cc3ccc(O)cc3[C@@]1(C)CCN2CC1CC1	i	0%
Cc1ccccc1-n1c(/C=C/c2ccccc2F)nc2ccccc2c1=O	i	-11%
CCCC12CN3CC(C)(CN(C1)C3c1c(C)[nH]c(=O)[nH]c1=O)C2=O (centres undefined)	10µM*	-29%
NCC(O)c1cc(O)c(O)cc1F (centres undefined)	50µM*	-4%
COc1ccccc1-n1c(/C=C/c2ccccc2)nc2ccccc2c1=O	i	0%
CC(N)Cc1ccc(N(C)C)cc1 (centres undefined)	i	-11%
CC(Oc1ccccc1)C(=O)NN (centres undefined)	i	-2%
CC12CC[C@H]3[C@@H](CCC4(O)CC(O[N+](=O)[O-])CCC34CO[N+](=O)[O-])C1(O)CCC2C1=CC(=O)OC1 (some centres undefined)	i	3%
O=c1oc2ccccc2c(O)c1C(c1cccc(O)c1)c1c(O)c2ccccc2oc1=O	50µM*	-3%
Cc1ccc(-n2c(/C=C\c3ccc(F)cc3)nc3ccccc3c2=O)cc1Cl	?	89µM*
Cc1oc2cc(OCC(=O)N3CCN(C)CC3)ccc2c(=O)c1Oc1ccccc1	i	30%
O=[N+]([O-])/C=C/c1c[nH]c2ccccc12	i	5%
CCCCC12CN3CC(C)(CN(C1)C3c1ccccn1)C2=O (centres undefined)	i	2%
CN1CC[C@@]2(C)c3cc(O)ccc3N(C)C12 (some centres undefined)	11µM*	-4%

Screening data (PubChem)
